Results reported in paper PMC5540273 (PLoS ONE, 2017).

test system: T1, TIE2; details: concentration: 1 μM,replicates: in singlicate; n = 1
T1 construct: gene TEK
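Also: KINOMEscan kinase panel screen.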

SMILES | %Inh
CN(c1cccc(CNc2nc(Nc3ccc4c(c3)CC(=O)N4)ncc2C(F)(F)F)c1)S(C)(=O)=O | 42%
CC(=O)Nc1ccc(-c2cc3ncnc(SCC(=O)O)c3s2)cc1 | 6%
COc1cccc(OC)c1C(=O)Nc1cccc(-c2nn3ccccc3c2-c2ccnc(Nc3cccc(F)c3)n2)c1 [GSK361065] | 12%
CC(C(=O)NC1CCN(c2ccnc(Nc3ccc(F)cc3)n2)C1)c1ccc(Cl)cc1 (centres unmarked) [GSK1379713] | 0%
Cc1ccc(CC(=O)N2CCc3cc(-c4cn(C)c5ncnc(N)c45)ccc32)cc1 [GSK2634758] | 48%
Cl.Nc1n[nH]c2cc(-c3ccccn3)ccc12 [GSK2189892] | 0%
Cl.c1ccc(Oc2ccc(Nc3ccnc4cc(-c5ccc(CN6CCNCC6)o5)ccc34)cc2)nc1 [GW567142] | 0%
c1ccc(Oc2ccc(Nc3ccnc4ccc(-c5ccccn5)cc34)cc2)cc1 [GW407034] | 2%
COc1cccc(C2=C(Nc3cccc(Cl)c3)C(=O)NC2=O)c1 [SB-341556] | 0%
C[C@@H](Oc1cc(-n2cnc3cc(-c4cnn(C)c4)ccc32)sc1C(N)=O)c1ccccc1Cl [GSK580432] | 82%
O=C(Nc1n[nH]c2cc(-c3ccco3)ccc12)C1CC1 [SB-737447] | 3%
COc1cc2nccc(Nc3ccc(Oc4ccccc4)cc3)c2cc1OC.Cl [GI261656] | 0%
CN(c1ccccc1CNc1nc(Nc2ccc3c(c2)CC(=O)N3)ncc1C(F)(F)F)S(C)(=O)=O | 49%
N#Cc1cccc(C(=O)NC2CCN(c3ccnc(Nc4ccc(F)cc4)n3)C2)c1 (centres unmarked) [GSK1379708] | 0%
COc1cccc(CNC(=O)NC2CCN(c3ccnc(Nc4cc(OC)c(OC)c(OC)c4)n3)C2)c1 (centres unmarked) [GSK1379765] | 0%
Cc1ccc2c(-c3ccnc(Nc4ccc(C(F)(F)F)cc4)n3)cnn2n1 [GW819776] | 6%
O=C(Nc1ccc(Oc2ccc3nc(NC(=O)C4CC4)cn3n2)c(F)c1)c1cccn(-c2ccccc2)c1=O | 90.1%
CS(=O)(=O)Nc1ccc(-c2ccnc3[nH]ccc23)cc1 [GSK993273] | 3%
CNC(=O)c1ccccc1Nc1nc(Nc2cccc(CS(C)(=O)=O)c2)ncc1C.O=CO [GSK1520489] | 95%

SMILES | %Inh
O=C(Nc1cccc(C(F)(F)F)c1)c1cccc(Oc2ccc3nccn3n2)c1 | 0%
COC(=O)Nc1nc2cc(Oc3ccc(NC(=O)Nc4cc(C(F)(F)F)ccc4Cl)cc3)ccc2[nH]1.Cl [GW697465] | 99.2%
CC(C)c1nc(-c2cccc(NS(=O)(=O)c3ccccc3)c2)c(-c2ccnc(Nc3ccc4c(c3)CN(C)CC4)n2)s1 [GSK1649598] | 99%
CC(=O)Nc1nc2cnc(Nc3cc(NC(=O)c4cccc(CC(C)(C)C#N)c4)ccc3C)nc2s1 | 2%
CCn1c(-c2nonc2N)nc2cncc(CNC3CCNCC3)c21.Cl [SB-747651] | 0%
CC(C)S(=O)(=O)N1CCN(Cc2ccc3c(c2)nc(NC(=O)c2ccsc2)n3C[C@H](O)c2ccccc2)CC1 [GW635815] | 0%
COc1cc2ncn(-c3cc(OCC4CCCCC4)c(C(N)=O)s3)c2cc1OC [GSK204559] | 0%
NC(=O)c1ccc(-c2cc3ncnc(SCC(=O)O)c3s2)cc1 | 13%
COc1ccc(Nc2nccc(N3CCC(NC(=O)c4cccc(C#N)c4)C3)n2)cc1 (centres unmarked) [GSK1379730] | 5%
CCOC(=O)N1CCC(n2cnc(-c3ccc(F)cc3)c2-c2ccnc(N)n2)CC1 [SB-219952] | 10%
CCN1CCN(CCCC(=O)Nc2n[nH]c3nc(-c4ccc(O)cc4)c(Br)cc23)CC1 [SB-731579] | 0%
CC(=O)c1c(-c2ccncc2)[nH]c(-c2ccncc2)c1C [GW493036] | 1%
O=c1[nH]cc(-c2ccc(O)cc2)c2sc(-c3ccncc3)cc12 [GSK1033723] | 89%
C[C@@H]1CCN(C(=O)N2CCCC2)C[C@@H]1N(C)c1ncnc2[nH]ccc12 | 10%
CCn1c(-c2nonc2N)nc2cncc(Br)c21 [SB-738004] | 0%
Cc1n[nH]c2cc(Nc3ccnc(Nc4cccc(CN5CCOCC5)c4)n3)ccc12 [GW682569] | 2%
O=C(NOCC1CC1)c1cc(Br)c(F)c(F)c1Nc1ccc(I)cc1Cl | 16%
Cn1cc(-c2cccc3c(N)c(C(N)=O)nnc23)cn1 | 1%

test system: TLK1; details: concentration: 1 μM,replicates: in singlicate; n = 1

SMILES | %Inh
CN(c1cccc(CNc2nc(Nc3ccc4c(c3)CC(=O)N4)ncc2C(F)(F)F)c1)S(C)(=O)=O | 16%
CC(=O)Nc1ccc(-c2cc3ncnc(SCC(=O)O)c3s2)cc1 | 20%
COc1cccc(OC)c1C(=O)Nc1cccc(-c2nn3ccccc3c2-c2ccnc(Nc3cccc(F)c3)n2)c1 [GSK361065] | 19%
CC(C(=O)NC1CCN(c2ccnc(Nc3ccc(F)cc3)n2)C1)c1ccc(Cl)cc1 (centres unmarked) [GSK1379713] | 0%
Cc1ccc(CC(=O)N2CCc3cc(-c4cn(C)c5ncnc(N)c45)ccc32)cc1 [GSK2634758] | 0%
Cl.Nc1n[nH]c2cc(-c3ccccn3)ccc12 [GSK2189892] | 0%
Cl.c1ccc(Oc2ccc(Nc3ccnc4cc(-c5ccc(CN6CCNCC6)o5)ccc34)cc2)nc1 [GW567142] | 9%
c1ccc(Oc2ccc(Nc3ccnc4ccc(-c5ccccn5)cc34)cc2)cc1 [GW407034] | 0%
COc1cccc(C2=C(Nc3cccc(Cl)c3)C(=O)NC2=O)c1 [SB-341556] | 38%
C[C@@H](Oc1cc(-n2cnc3cc(-c4cnn(C)c4)ccc32)sc1C(N)=O)c1ccccc1Cl [GSK580432] | 0%
O=C(Nc1n[nH]c2cc(-c3ccco3)ccc12)C1CC1 [SB-737447] | 20%
COc1cc2nccc(Nc3ccc(Oc4ccccc4)cc3)c2cc1OC.Cl [GI261656] | 0%
CN(c1ccccc1CNc1nc(Nc2ccc3c(c2)CC(=O)N3)ncc1C(F)(F)F)S(C)(=O)=O | 0%
N#Cc1cccc(C(=O)NC2CCN(c3ccnc(Nc4ccc(F)cc4)n3)C2)c1 (centres unmarked) [GSK1379708] | 0%
COc1cccc(CNC(=O)NC2CCN(c3ccnc(Nc4cc(OC)c(OC)c(OC)c4)n3)C2)c1 (centres unmarked) [GSK1379765] | 0%
Cc1ccc2c(-c3ccnc(Nc4ccc(C(F)(F)F)cc4)n3)cnn2n1 [GW819776] | 18%
O=C(Nc1ccc(Oc2ccc3nc(NC(=O)C4CC4)cn3n2)c(F)c1)c1cccn(-c2ccccc2)c1=O | 0%
CS(=O)(=O)Nc1ccc(-c2ccnc3[nH]ccc23)cc1 [GSK993273] | 63%
CNC(=O)c1ccccc1Nc1nc(Nc2cccc(CS(C)(=O)=O)c2)ncc1C.O=CO [GSK1520489] | 22%

SMILES | %Inh
O=C(Nc1cccc(C(F)(F)F)c1)c1cccc(Oc2ccc3nccn3n2)c1 | 3%
COC(=O)Nc1nc2cc(Oc3ccc(NC(=O)Nc4cc(C(F)(F)F)ccc4Cl)cc3)ccc2[nH]1.Cl [GW697465] | 0%
CC(C)c1nc(-c2cccc(NS(=O)(=O)c3ccccc3)c2)c(-c2ccnc(Nc3ccc4c(c3)CN(C)CC4)n2)s1 [GSK1649598] | 41%
CC(=O)Nc1nc2cnc(Nc3cc(NC(=O)c4cccc(CC(C)(C)C#N)c4)ccc3C)nc2s1 | 0%
CCn1c(-c2nonc2N)nc2cncc(CNC3CCNCC3)c21.Cl [SB-747651] | 0%
CC(C)S(=O)(=O)N1CCN(Cc2ccc3c(c2)nc(NC(=O)c2ccsc2)n3C[C@H](O)c2ccccc2)CC1 [GW635815] | 0%
COc1cc2ncn(-c3cc(OCC4CCCCC4)c(C(N)=O)s3)c2cc1OC [GSK204559] | 6%
NC(=O)c1ccc(-c2cc3ncnc(SCC(=O)O)c3s2)cc1 | 5%
COc1ccc(Nc2nccc(N3CCC(NC(=O)c4cccc(C#N)c4)C3)n2)cc1 (centres unmarked) [GSK1379730] | 0%
CCOC(=O)N1CCC(n2cnc(-c3ccc(F)cc3)c2-c2ccnc(N)n2)CC1 [SB-219952] | 26%
CCN1CCN(CCCC(=O)Nc2n[nH]c3nc(-c4ccc(O)cc4)c(Br)cc23)CC1 [SB-731579] | 8%
CC(=O)c1c(-c2ccncc2)[nH]c(-c2ccncc2)c1C [GW493036] | 0%
O=c1[nH]cc(-c2ccc(O)cc2)c2sc(-c3ccncc3)cc12 [GSK1033723] | 6%
C[C@@H]1CCN(C(=O)N2CCCC2)C[C@@H]1N(C)c1ncnc2[nH]ccc12 | 12%
CCn1c(-c2nonc2N)nc2cncc(Br)c21 [SB-738004] | 9%
Cc1n[nH]c2cc(Nc3ccnc(Nc4cccc(CN5CCOCC5)c4)n3)ccc12 [GW682569] | 9%
O=C(NOCC1CC1)c1cc(Br)c(F)c(F)c1Nc1ccc(I)cc1Cl | 47%
Cn1cc(-c2cccc3c(N)c(C(N)=O)nnc23)cn1 | 2%
